Assay outcomes: PubChem, National Center for Advancing Translational Sciences (NCATS)
The list is not random: actives were taken first. Their share in the collection is about 7.3%.
AmpC inh no detg – blocks E. coli AmpC beta-lactamase in detergent-free assay | P00811 | AmpC nitrocefin hydrolysis, absorbance 480 nm, 0.0001% Triton | Potency, µM (titrated, usually from 57.1 µM), for inactives: top-dose activity change, negative = inhibition, usual class: inhibitors | 330,000 tested, 0.52% active | AID 485341;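 note: potency is the fitted concentration of half-maximal effect; plate controls were no compound for no effect and no enzyme for full effect; nearly all actives have a fitted effect of over 20% in size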
Target sequence (P00811 whole entry, looked up): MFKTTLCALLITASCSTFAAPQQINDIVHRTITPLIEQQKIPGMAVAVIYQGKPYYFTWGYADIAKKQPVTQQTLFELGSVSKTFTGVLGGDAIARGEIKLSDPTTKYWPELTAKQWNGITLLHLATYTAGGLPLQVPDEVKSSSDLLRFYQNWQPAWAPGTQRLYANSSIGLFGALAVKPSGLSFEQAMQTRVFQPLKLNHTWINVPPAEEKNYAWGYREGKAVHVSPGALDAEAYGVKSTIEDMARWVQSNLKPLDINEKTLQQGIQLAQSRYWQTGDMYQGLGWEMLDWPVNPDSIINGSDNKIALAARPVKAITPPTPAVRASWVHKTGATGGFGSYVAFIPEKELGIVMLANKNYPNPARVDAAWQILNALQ
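20 mM phosphate pH 7.0 + 0.01% (detergent screen) or 0.0001% Triton X-100; 5.3 nM AmpC reagent; cpd preinc 15 min RT; nitrocefin (800 uM stock) to start; A480 q20 s × 4 min; Activity was normalised to no-enzyme and no-compound control wells.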
AmpC detergent – inhibitors of E. coli AmpC beta-lactamase with detergent. P00811. AmpC hydrolysis of nitrocefin, absorbance 480 nm, 0.01% Triton. Potency, µM (doses to about 114 µM), for inactives: top-dose activity change, negative = inhibition, usual class: inhibitors. 370,000 tested, 0.041% active. AID 485294;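 note: potency is the fitted concentration of half-maximal effect; 0% = no-compound wells and -100% = no-enzyme wells; nearly all actives have a fitted effect of over 25% in size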
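20 mM phosphate pH 7.0 + 0.01% (detergent screen) or 0.0001% Triton X-100; 5.3 nM AmpC reagent; cpd preinc 15 min RT; nitrocefin (800 uM stock) to start; A480 q20 s × 4 min; Activity was normalised to no-enzyme and no-compound control wells.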
HCMV antiviral – blocks human cytomegalovirus replication | HFF cells, HCMV-luciferase reporter, 72 h; active compounds read low | activity change, negative = inhibition, % at 57.5 µM | 410,000 tested, 4.5% active | AID 1259415; in the data active = activity change below about -60%; inconclusive = no clear call, values can overlap the other calls; inactive = above about -39%
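Inhibition of viral replication was scored as loss of reporter luminescence in HFFs infected with HCMV-luciferase (MOI 1 PFU/cell) for 72 h; compounds tested at 2 doses, normalized to buffer and Salinomycin controls.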
HCV inh – inhibitors of hepatitis C virus infection. Huh7.5.1 HCVcc-Cre infection, luciferase reporter, 44 h. Potency, µM (top dose mostly 41.8 µM), without a hit: top-dose activity change, negative = inhibition, hits mostly inhibitors. 340,000 tested, 3.4% active; note: potency is the fitted concentration of half-maximal effect
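Compounds are dispensed onto cells plated 4 h earlier at 1,000 per well, with HCVcc-Cre virus (about 0.5 moi) added next. Following 44 h of culture, luminescent signal is measured for 15 sec after 15 min with substrate at room temperature.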
FMDV antiviral – antivirals against foot and mouth disease virus. AID 1159524. 410,000 tested, 1.2% active. Potency, µM (titrated, usually from 57.9 µM), for the others: at the highest dose activity change, negative = inhibition, actives largely listed as inhibitors. FMDV antiviral cell-based qHTS; calls by dose curve; tested in HEK293T cells; note: read-out not given here; potency is the fitted concentration of half-maximal effect; nearly all actives have a fitted effect of over 45% in size
Active calls of the source: *; ? = inconclusive; · = no result shown; + = active, no number; [ ] = remark or other dose. Unless noted, calls come from the whole dose curve; as a rule, active = well fitted curve in the direction sought with a large enough effect; inconclusive = small, poorly fitted or top-dose-only effect, or another doubt; inactive = no such curve, though single readings can be large; an effect the other way counts as inactive or inconclusive. Unless noted, % is set by controls: 0 for no effect and ±100 for the full control effect.

SMILES | AmpC inh no detg | AmpC detergent | HCMV antiviral | HCV inh | FMDV antiviral
COc1cccc(CNC(=O)C2CCCCN2S(=O)(=O)c2ccc(F)cc2)c1 (stereo not drawn) | · | -1% | 7 | · | -21%
OC(CNCCC(c1ccccc1)c1ccccc1)COc1ccccc1 (stereo not drawn) | 0% | -3% | ? | 13µM* | -2%
CCc1cc2c(SCC(=O)NCC3CCCO3)ncnc2s1 (stereo not drawn) | -16% | 3% | 0 | 3% | -11%
NC(=O)CSc1nc2c(c(=O)n1-c1ccccc1)C1(CCCCC1)Cc1ccccc1-2 | -28% | -9% | -93* | 0% | 20µM*
COC(=O)c1ccc(OCC(O)CN2C(=O)c3ccccc3S2(=O)=O)cc1 (stereo not drawn) | -4% | 5% | -13 | 5µM* | -6%
CSc1nccc(-c2cc(Cl)c3c(c2)CC(CNC(=O)c2ccc(C)nc2)O3)n1 (stereo not drawn) | · | · | · | · | -20%
O=C(CSc1cn[nH]n1)Nc1nc2ccccc2s1 | -31% | ? | 90 | -20% | 53%
CCC[C@H]1[C@@H](NS(=O)(=O)c2cccs2)CC[C@@]23CCCN2C(=O)CCC[C@@H]13 | · | · | -5 | · | ·
O=C1C=CC(=O)c2c(O)c(CO)c(CO)c(O)c21 | · | · | -22 | 14% | 35µM*
CCOC(=O)CN1C(=O)S/C(=C/c2ccc(N3CCCCC3)o2)C1=O | -9% | 2% | -19 | 9% | -6%
CC(=O)c1sc(NC(=O)COc2ccc(C(C)C)c(C)c2)nc1C | -19% | ? | -38 | 2.5µM* | -27%
COCCn1c(C)cc(C(=O)CSc2nnc(C)s2)c1C | · | 2% | ? | -14% | 7.9µM*
COC(=O)C1=C(C)N(c2cccc(C)c2)C(=O)/C1=C\c1cccs1 | -19% | -1% | -99* | ? | 0%
Cc1ccc(-c2nnc(N3CCN(C(=O)CN4C(=O)c5ccccc5C4=O)CC3)c3ccccc23)cc1 | · | · | -13 | -3% | -16%
O=C(Nc1cc(Sc2nc3ccccc3s2)cc([N+](=O)[O-])c1)c1ccccc1 | 13µM* | -14% | -36 | ? | ?
C[C@H](CO)N1C[C@H](C)[C@@H](CN(C)S(=O)(=O)c2ccc(Oc3ccccc3)cc2)OCc2cnnn2CCCC1=O | · | · | 0 | · | -18%
CCOC(=O)C(=Cc1ccc(-c2ccsc2C(=O)OC)o1)C(=O)OCC | 23% | -14% | -9 | ? | 32µM*
O=C(CCc1nc(-c2ccc(Cl)cc2)no1)NC1CCCCC1 | -11% | 0% | 1 | 12% | -28%
COc1ccccc1CNC(=O)c1c2c(nc3ccccc13)C(=O)N(C1CCCCC1)C2 | · | 14% | 30 | · | -20%
C[C@@H]1NC(=O)[C@H](CCCN=C(N)N)NC(=O)c2cc([N+](=O)[O-])cc(I)c2NCCC[C@@H](C(N)=O)NC1=O | 3% | -1% | -5 | 7.9µM* | -16%
O=C(Cn1cc2c(n1)CCCC2)NCc1cccs1 | -6% | ? | 11 | 8% | 18%
[O-][n+]1ccc(CC(O)(C(F)(F)F)C(F)(F)F)cc1 | · | · | -4 | · | -2%
O=C(O)c1cc(S(=O)(=O)N2CCCCC2)ccc1N1CCOCC1 | -23% | · | -18 | 15% | -1%
O=C(NCCc1ccccc1)c1cc(S(=O)(=O)N2CCCC2)ccc1F | 0% | ? | + | -27% | 22%
COc1ccc(N(C(=O)c2ccco2)C(C(=O)NC2CCCC2)c2cccs2)cc1 (stereo not drawn) | 28% | 7% | -69* | -25% | 7%
SMILES | AmpC inh no detg | AmpC detergent | HCMV antiviral | HCV inh | FMDV antiviral
Cc1ccccc1C(O)c1nnc(Nc2ccc(Oc3ccccc3)cc2)s1 (stereo not drawn) | · | · | -2 | · | ·
Cc1cc(C)cc(NC(=O)CSc2oc(-c3ccco3)nc2S(=O)(=O)c2ccccc2)c1 | · | 15% | 2 | · | -27%
COc1ccc(OC)c(-c2csc(NC(=O)COC(=O)c3ccc(NC(=O)CC#N)cc3)n2)c1 | 25µM* | ? | · | ? | -23%
COc1ccc(/C=C/C(=O)NC(C)CCc2ccccc2)cc1 (stereo not drawn) | -29% | 3% | -60* | -2% | 7%
CCCCNc1oc(-c2cccs2)nc1S(=O)(=O)c1ccccc1 | -12% | ? | ? | 10µM* | 21%
Cc1cccc(-c2nn(-c3ccccc3)cc2C(=O)Nc2cccc(S(=O)(=O)NC3=NCCC3)c2)c1 | 71% | -15% | -17 | -32% | 56%
C/C(=N\O)C1CCCCC1 | -15% | 4% | · | · | ·
Cc1ccc(Cl)cc1Nc1nc(-c2sc(NC(=O)c3ccco3)nc2C)cs1 | -43% | -15% | ? | 8.9µM* | 1%
O=C(COc1ccccc1)NCc1ccccc1 | -21% | 1% | ? | 15% | ·
O=C(Oc1cc(=O)oc2ccccc12)c1ccccc1 | -37% | -6% | 16 | ? | -18%
COc1ccccc1COCC(O)CNCC1(N2CCCCC2)CCCCC1 (stereo not drawn) | 0.14µM* | 0% | 33 | -19% | -13%
COc1ccc(C(=O)/C=C/NCc2ccc(C)cc2)cc1 | · | · | -61* | -28% | 13%
Cc1ccc(C(=O)Nc2ccc3oc(-c4ccccc4C)nc3c2)cc1 | · | 7% | -32 | · | 0%
Cc1c(NC(=O)OCCSc2nc(N(C)C)nc(N(C)C)n2)sc(=S)n1C | · | -4% | ? | 14µM* | ·
O=C(Nc1ccc2nc(-c3ccccc3)[nH]c2c1)c1ccco1 | -24% | 3% | -67* | ? | 19%
COc1ccc(C)cc1S(=O)(=O)Nc1cccc(-c2ccc(N3CCC(C)CC3)nn2)c1 | · | 11% | 29 | · | 20%
COc1cccc2sc(N(CCN(C)C)C(=O)/C=C/c3cccs3)nc12 | 154% | 7% | 0 | ? | 0%
CCCOc1ccccc1C(=O)Nc1nc2c(s1)CCCC2 | · | 21% | -64* | · | -13%
CC(=O)c1ccc(N/C=C/C(=O)c2ccc(Br)cc2)cc1 | -20% | -12% | 79 | 10% | 54%
CN(C)S(=O)(=O)c1ccc(NC(=O)CSc2nc3ccccc3n2-c2ccccc2)cc1 | -17% | ? | ? | ? | 0%
CCc1ccc(-n2cc(-c3ccc(F)cc3)[n+]3c2SCCC3)cc1 | -9% | 0% | -87* | ? | -13%
CCc1cccc(NS(=O)(=O)c2ccc3c(c2)NC(=O)C(C)S3)c1 (stereo not drawn) | -18% | -3% | 0 | ? | 2%
COc1ccc(OC)c(-c2csc(NC(=O)Cc3cc(OC)c(OC)c(OC)c3)n2)c1 | 58% | -4% | -37 | 11µM* | ?
COc1ccccc1CN1CCN(S(=O)(=O)c2ccc(C)cc2)CC1 | · | · | 21 | -10% | -15%
